SARS PLP yeast: inhibitors of SARS-CoV papain-like protease in yeast | S. cerevisiae expressing SARS-CoV PLpro, growth rescue | Potency, µM (highest dose often 32.9 µM), most hits filed as activators | 330,000 compounds, 0.19% hits; calls by dose curve; note: nearly all actives have a fitted effect of over 55% in size
Pf growth 96h: P. falciparum growth inhibition at 96 hour, primary screen for plastid delayed-death inhibitors; P. falciparum luciferase reporter growth, 96 h; Potency, µM (doses to about 28.7 µM), most hits filed as inhibitors; 320,000 compounds, 6.9% hits; AID 504834
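Readout is luminescence from an integrated firefly luciferase in P. falciparum. Red cells, 2% hematocrit and 0.05% parasitemia final, were cultured with compound through two parasite generations (96 hours) at 37 C, 5% CO2.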
Pf growth 48h: inhibits P. falciparum growth in the first generation, 48 h; Potency, µM (series often up to 28.7 µM), hits mostly inhibitors; 310,000 compounds, 5.9% hits; P. falciparum luciferase growth in erythrocytes, 48 h; AID 504832
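Cell-based growth assay: transgenic P. falciparum expressing firefly luciferase, cultured in red cells within RPMI 1640 containing 0.5% w/v Albumax, 24 mM bicarbonate and gentamycin. A drop in luciferase activity indicates inhibition.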
NS1 inh: inhibitors of influenza NS1 protein function; Potency, µM (titrated, usually from 46.1 µM); 270,000 compounds, 0.4% hits; AID 2326; calls by dose curve; note: actives are rising curves; nearly all actives have a fitted effect of over 50% in size
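A cell-based growth assay was used: compounds that relieve NS1-induced slow growth of budding yeast raise OD600. Assay medium was yeast nitrogen base with ammonium sulphate and -URA supplement, pH 6.0, with 2% galactose.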
Of the large screens only hits and unclear results are named; the others gave an inactive call. Most compounds without a hit are left out; they make up all but 10% or so of the library. Unless noted, calls come from the whole dose curve; as a rule, active = well fitted inhibition curve with a large enough effect; inconclusive = small, poorly fitted or top-dose-only effect, or another doubt; inactive = no such curve, though single readings can be large or run the other way.

Nc1ccc(Nc2nc3ccccc3[nH]2)cc1	Pf growth 48h inconclusive
CCN(CC)CCNC(=O)c1ccc(NC(=O)c2ccc(F)cc2)cc1	Pf growth 48h inconclusive (no result: NS1 inh)
C[N+](C)(C)CCOC(=O)C1(c2ccccc2)CCCC1	none (no result: Pf growth 96h)
Cn1cccc1CC(=O)N/N=C\c1c2ccccc2cc2ccccc12	none
C/C(=N\NC(=S)Nc1ccccc1C)C1Cc2ccccc2C(=O)O1 (stereo not drawn)	Pf growth 48h inconclusive
CCOC(=O)C1(Cc2cccc(Cl)c2)CCCN(C(=O)c2ccc(C)nc2)C1 (stereo not drawn)	Pf growth 96h 15µM
Cc1cccc(N(CC(=O)NCc2ccco2)C(=O)CCC(=O)Nc2ccccn2)c1C	Pf growth 96h 1.9µM
Cc1ccc(S(=O)(=O)N2CCN(C(=O)NCc3ccc(C(=O)O)cc3)CC2)cc1	none
Cc1ccc(NS(=O)(=O)c2cc(C(=O)NCCCN(C)C)ccc2Cl)cc1Cl	Pf growth 96h inconclusive, Pf growth 48h 6.6µM (no result: NS1 inh)
COc1cc(C(=O)Nc2ccc(C)cc2C(NCC(=O)NN)c2ccccc2)cc(OC)c1OC (stereo not drawn)	Pf growth 96h 4.7µM, NS1 inh inconclusive
Cc1ccc(S(=O)(=O)N2CCC(C(=O)Nc3ccc(N4CCOCC4)cc3)CC2)cc1C	Pf growth 96h inconclusive, Pf growth 48h 4.15µM (no result: NS1 inh)
O=c1n(CC2CO2)c(=O)n(CC2CO2)c(=O)n1CC1CO1 (stereo not drawn)	Pf growth 96h 6µM, Pf growth 48h 9.5µM (no result: SARS PLP yeast, NS1 inh)
Cc1ccc(C)c(OCCn2c(=O)c3c(ncn3C3CCCC3)n(Cc3ccccc3)c2=O)c1	Pf growth 96h 2.6µM, Pf growth 48h 12µM
O=C(CNC(=O)c1cc(Cl)cc([N+](=O)[O-])c1)OCC(=O)N1CCCCC1	none (no result: NS1 inh)
Cc1cc(C=O)c(C)n1C1CCCCC1	none (no result: Pf growth 48h)
O=C(Cc1ccc([N+](=O)[O-])cc1)Nc1ccc(O)cc1C(=O)O	Pf growth 96h 5.2µM
CN(C)c1cc[n+](CC(=O)N2CCCc3ccccc32)cc1	Pf growth 96h inconclusive, Pf growth 48h 5.2µM (no result: NS1 inh)
Cc1cccc2cccnc12	none (no result: NS1 inh)
Fc1ccc(CNC(=S)NCc2cccc(Cl)c2)cc1	Pf growth 96h 10µM, Pf growth 48h inconclusive, NS1 inh inconclusive
COc1cccc(C2C(C#N)=C(N)OC(C(C)(C)C)=C2C#N)c1 (stereo not drawn)	Pf growth 96h inconclusive
COc1cc2c(cc1OC)C(COc1ccc3c(C)cc(=O)oc3c1)N(C(=O)c1ccco1)CC2 (stereo not drawn)	Pf growth 48h inconclusive (no result: Pf growth 96h)
O=C(O)CCCCCCCCc1cn(CCc2c[nH]c3ccccc23)nn1	none
C=CCNC(=S)N/N=C(\C)c1ccccn1	Pf growth 96h 0.0029µM (no result: Pf growth 48h)
CCN(CC)C(=O)C1CCCN(c2ccc([N+](=O)[O-])cc2)C1 (stereo not drawn)	Pf growth 96h 1.7µM
Cc1c(C)c2c(c(C)c1O)CCC(C)(CCCC(C)CCCC(C)CCCC(C)C)O2 (stereo not drawn)	none (no result: SARS PLP yeast, NS1 inh)
Cc1ccc(-c2nc3cnccn3c2Nc2ccccc2)o1	none (no result: Pf growth 48h)
O=C(Nc1cccc(S(=O)(=O)N2CCCCC2)c1)c1ccc2c(=O)n3c(nc2c1)CCCCC3	Pf growth 96h 13µM, Pf growth 48h inconclusive, NS1 inh inconclusive
COc1ccc(N(CC(=O)N2c3ccccc3CC2C)S(=O)(=O)c2c(C)noc2C)cc1 (stereo not drawn)	Pf growth 48h 12µM
O=C(Nc1ccc2c(c1)OCO2)c1ccc(Br)c(S(=O)(=O)N2CCCC2)c1	Pf growth 48h 2.6µM
CCCCNC(=O)c1ccc2c(c1)ncn2C1CCCC1	Pf growth 96h inconclusive (no result: Pf growth 48h)
O=C(Nc1nc2c(Br)cccc2s1)C1CC1	none
CCN1CCc2c(sc(NC(=O)c3ccc4ccccc4c3)c2C(N)=O)C1	Pf growth 96h inconclusive, Pf growth 48h 11.7µM
COc1cccc(/C=C2\Oc3cc(OCC(=O)N4CCCC4)ccc3C2=O)c1OC	Pf growth 96h 10µM, Pf growth 48h 13µM
Cn1c(CNC(=O)c2ccco2)nnc1SCC(=O)Nc1ccc(Cl)cc1	Pf growth 96h inconclusive (no result: NS1 inh)
O=C(CN1CCN(S(=O)(=O)c2ccccc2F)CC1)N1CCc2ccccc2C1	none (no result: Pf growth 96h, Pf growth 48h, NS1 inh)
CC(=O)N1CCN(CCS(=O)(=O)c2ccc(Br)cc2)CC1	none (no result: NS1 inh)
CC1=NN(c2ccccc2)C(=O)C1C=Nc1ccccc1O (stereo not drawn)	Pf growth 96h inconclusive, Pf growth 48h 5.2µM
O=C(NCCCl)Nc1ccccc1OCCOc1ccccc1NC(=O)NCCCl	Pf growth 96h 2.1µM, Pf growth 48h 2.1µM
CCOC(=O)N1CCN(Cc2nc3cc(NC(=O)c4cccs4)ccc3n2C)CC1	Pf growth 48h inconclusive
CN(C)C(=O)CCc1ccc2c3c([nH]c2c1)[C@]1(C)[C@@H](C(=O)N2CCOCC2)C[C@H](CC(=O)NCCN2CCOCC2)C(=O)N1CC3	none (no result: Pf growth 96h, Pf growth 48h, NS1 inh)
Cc1ccc(CN2CCSc3ccc(C(=O)NC4CCN(Cc5ccccc5)CC4)cc32)cc1	Pf growth 48h inconclusive (no result: NS1 inh)
CCNc1nc(N2CCCC2)nc(N2CCCC2)n1	Pf growth 48h 12µM
CCc1ccc(OCC(=O)N2c3ccccc3CCc3ccccc32)cc1	Pf growth 48h 9.3µM
CCN(CC)S(=O)(=O)c1cccc(C(=O)Nc2cccc(C)c2)c1	none (no result: Pf growth 48h)
CC(=O)Nc1ccc(NC2=Nc3ccccc3N3C2=Nc2c(c(C)nn2-c2ccccc2)C3c2ccccc2)cc1 (stereo not drawn)	SARS PLP yeast inconclusive, Pf growth 96h inconclusive, Pf growth 48h 0.93µM
CC(OC(=O)c1cc(S(=O)(=O)N(C)C)ccc1N1CCCC1)C(=O)NCc1ccccc1 (stereo not drawn)	none
CCc1c(C)nc(N2CCN(c3ccccc3F)CC2)[nH]c1=O	none
O=C(NC1CCCCC1)c1cc(S(=O)(=O)N2CCOCC2)ccc1Cl	none
CCOc1ccc(CN(C)C(=O)CN2C(=O)NC3(CCCc4ccccc43)C2=O)cc1 (stereo not drawn)	Pf growth 96h 1.17µM, Pf growth 48h inconclusive (no result: NS1 inh)
C#CCOCCOCCOCCNc1nc(N2CCN(C(=O)CCCCCCCCCCNC(=O)[C@H]([C@@H](C)CC)n3cc(CCCCN=C(N)N)nn3)CC2)nc(N2CCN(C(=O)CCCCCCCCCCNC(=O)[C@H](CO)n3cc(CCCCCN)nn3)CC2)n1	Pf growth 96h 5.22µM, Pf growth 48h 5.22µM (no result: NS1 inh)
CNC(=O)c1c(NC(=O)C2=COCCO2)sc2c1CCCC2	Pf growth 96h 13µM
COc1ccc2oc(C(=O)Nc3ccc(S(=O)(=O)N(C)C4CCN(C)CC4)cc3)c(C)c2c1	Pf growth 96h inconclusive, Pf growth 48h 5.86µM
CCOC(=O)[C@H]1[C@H]2COc3ccccc3[C@@H]2N2C(=O)c3cc(OC)c(OC)cc3NC(=O)[C@@]12C	Pf growth 96h inconclusive, Pf growth 48h inconclusive (no result: NS1 inh)
Cc1cccc(C)c1N(C(=O)c1ccco1)C(C(=O)NC1CCCC1)c1ccncc1 (stereo not drawn)	none
Cc1ccc(S(=O)(=O)Nc2ncc(C(F)(F)F)cc2Cl)cc1	none
CCc1c(C2(O)CCCCC2)[nH]c2ncccc12	Pf growth 96h inconclusive (no result: NS1 inh)

Source: PubChem BioAssay (National Center for Advancing Translational Sciences (NCATS))
